PubChem BioAssay
For part of these data: Entries with a potency or affinity are not part of this list. Calls of active or inactive are those of the source. Unless noted, no rule for the calls is given here.

How the values were obtained:
[1] = antimalarial activity against Dd2 strain (AID 2302;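 active = growth inhibition above 50% at the single 2 µM test dose, taken to imply half-maximal potency below 2 µM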;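 also: 0% = DMSO untreated growth and 100% = chloroquine plus artemisinin killed control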); details: P. falciparum Dd2 in RBCs, LDH growth readout, 72 h; at 2 µM; hits give high values
[2] = HepG2 cytotoxicity, primary screen, cytotoxicity control for P. falciparum antimalarial project, cell-based, ATP luminescence (AID 2303;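 active = inhibition above 50%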;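 also: 0% = DMSO wells and 100% = digitonin-killed cells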); details: HepG2 viability, 24-48 h, at 10 µM, hits give high values
[3] = molecular target: L-lactate dehydrogenase (Plasmodium falciparum (isolate CDC / Honduras)) (UniProt Q27743); assay: PfLDH activity inhibition – cell lysate, 3D7 strain, counter-screen for P. falciparum growth inhibition project (AID 2304);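 also: 0% = vehicle and 100% = reference inhibitor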; details: P. falciparum 3D7 crude extract, LDH APAD/NBT absorbance; at 2 µM; hits give high values
L-lactate dehydrogenase (Plasmodium falciparum (isolate CDC / Honduras)), sequence (Q27743 whole entry, looked up): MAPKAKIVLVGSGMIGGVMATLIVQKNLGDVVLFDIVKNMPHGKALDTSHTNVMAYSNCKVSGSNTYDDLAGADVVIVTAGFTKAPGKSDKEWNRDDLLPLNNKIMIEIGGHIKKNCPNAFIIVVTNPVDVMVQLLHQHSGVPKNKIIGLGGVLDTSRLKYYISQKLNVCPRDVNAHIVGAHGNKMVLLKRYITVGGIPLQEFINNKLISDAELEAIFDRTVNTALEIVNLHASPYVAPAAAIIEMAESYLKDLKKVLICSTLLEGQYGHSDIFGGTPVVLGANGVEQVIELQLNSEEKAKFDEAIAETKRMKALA

[4] = inhibition of 3D7 malaria parasite growth – strain 3D7 (AID 2306);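 also: 0% = DMSO wells and 100% = chloroquine plus artemisinin control wells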; details: P. falciparum 3D7 erythrocytic growth, LDH absorbance, 72 h; at 2 µM; hits give high values
[5] = molecular target: Calcium-dependent protein kinase 1 (Plasmodium falciparum (isolate 3D7)) (UniProt P62344); assay: PfCDPK1 kinase inhibitors, biochemical, TCAMS library (AID 1159585; cut-off not given, nearly all actives have IC50 up to about 0.98 µM;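 also: inhibitors leave more ATP so luminescence rises with inhibition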); details: recombinant PfCDPK1, Kinase-Glo ATP depletion luminescence
Calcium-dependent protein kinase 1 (Plasmodium falciparum (isolate 3D7)), sequence (P62344 whole entry, looked up): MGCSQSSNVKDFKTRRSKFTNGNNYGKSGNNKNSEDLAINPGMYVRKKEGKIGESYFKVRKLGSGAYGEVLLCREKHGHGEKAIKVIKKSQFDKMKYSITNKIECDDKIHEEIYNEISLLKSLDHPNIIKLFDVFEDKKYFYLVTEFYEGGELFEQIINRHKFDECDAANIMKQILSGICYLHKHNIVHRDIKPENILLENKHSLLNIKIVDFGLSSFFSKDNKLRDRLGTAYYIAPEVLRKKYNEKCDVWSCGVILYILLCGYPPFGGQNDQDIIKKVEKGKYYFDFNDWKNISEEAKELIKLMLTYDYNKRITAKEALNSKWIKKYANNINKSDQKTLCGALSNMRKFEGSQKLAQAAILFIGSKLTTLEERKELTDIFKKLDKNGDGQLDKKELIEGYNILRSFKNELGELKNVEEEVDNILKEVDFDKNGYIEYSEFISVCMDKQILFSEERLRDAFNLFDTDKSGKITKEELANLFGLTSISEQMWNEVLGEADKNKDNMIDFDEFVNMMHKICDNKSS

[6] = molecular target: Plasmodium falciparum protein kinase 6 (PK6, PF3D7_1337100) (UniProt Q8IDW1); assay: PfPK6 kinase inhibitors, biochemical, TCAMS library (AID 1159586); details: recombinant PfPK6, Kinase-Glo ATP depletion luminescence
Plasmodium falciparum protein kinase 6 (PK6, PF3D7_1337100), sequence (Q8IDW1 1-305): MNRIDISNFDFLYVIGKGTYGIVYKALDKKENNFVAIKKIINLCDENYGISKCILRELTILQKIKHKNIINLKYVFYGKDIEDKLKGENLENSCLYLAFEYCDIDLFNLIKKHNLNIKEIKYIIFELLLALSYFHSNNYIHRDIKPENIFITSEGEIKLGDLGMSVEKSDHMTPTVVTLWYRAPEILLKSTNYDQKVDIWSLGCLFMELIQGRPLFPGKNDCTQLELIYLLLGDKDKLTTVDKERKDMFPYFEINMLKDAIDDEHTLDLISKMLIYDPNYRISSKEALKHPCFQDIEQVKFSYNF

[7] = molecular target: Protein kinase 7 (PK7), Plasmodium falciparum 3D7 (PF3D7_0213400) (UniProt Q7YTF7); assay: inhibition of Plasmodium PK7 catalytic activity – biochemical, TCAMS antimalarial set, Kinase-Glo luminescence (AID 1159587); details: recombinant PfPK7, Kinase-Glo ATP depletion luminescence
Protein kinase 7 (PK7), Plasmodium falciparum 3D7 (PF3D7_0213400), sequence (Q7YTF7 1-343): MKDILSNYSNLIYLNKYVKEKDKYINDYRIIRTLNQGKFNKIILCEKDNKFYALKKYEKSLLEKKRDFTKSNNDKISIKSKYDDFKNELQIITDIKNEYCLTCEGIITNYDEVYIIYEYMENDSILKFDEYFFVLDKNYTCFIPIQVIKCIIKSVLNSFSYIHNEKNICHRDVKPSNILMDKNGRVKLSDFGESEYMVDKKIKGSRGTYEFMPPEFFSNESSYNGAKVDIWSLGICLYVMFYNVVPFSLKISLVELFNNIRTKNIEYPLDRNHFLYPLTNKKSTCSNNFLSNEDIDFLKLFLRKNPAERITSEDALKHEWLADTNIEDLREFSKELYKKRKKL

[8] = molecular target: Calcium-dependent protein kinase 4 (Plasmodium falciparum (isolate 3D7)) (UniProt Q8IBS5); assay: PfCDPK4 kinase inhibitors, biochemical, TCAMS library (AID 1159588; cut-off not given, nearly all actives have IC50 up to about 0.91 µM); details: recombinant PfCDPK4, Kinase-Glo ATP depletion luminescence
Calcium-dependent protein kinase 4 (Plasmodium falciparum (isolate 3D7)), sequence (Q8IBS5 whole entry, looked up): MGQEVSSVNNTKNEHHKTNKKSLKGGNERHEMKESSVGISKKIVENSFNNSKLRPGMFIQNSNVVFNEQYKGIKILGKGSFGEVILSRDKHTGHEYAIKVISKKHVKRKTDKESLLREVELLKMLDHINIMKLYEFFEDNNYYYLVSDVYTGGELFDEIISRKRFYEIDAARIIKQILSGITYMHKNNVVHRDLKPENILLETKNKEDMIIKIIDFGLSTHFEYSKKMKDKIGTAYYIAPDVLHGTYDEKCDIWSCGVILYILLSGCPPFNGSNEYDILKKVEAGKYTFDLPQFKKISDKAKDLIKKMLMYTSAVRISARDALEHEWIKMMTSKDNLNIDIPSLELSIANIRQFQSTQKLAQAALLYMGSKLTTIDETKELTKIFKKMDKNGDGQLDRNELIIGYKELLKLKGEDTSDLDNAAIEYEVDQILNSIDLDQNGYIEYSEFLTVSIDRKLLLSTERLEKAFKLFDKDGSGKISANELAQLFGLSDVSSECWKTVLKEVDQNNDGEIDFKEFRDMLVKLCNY

Fc1ccccc1COc1ccc(Nc2ncnc3ccc(-c4nnc(C(F)(F)F)o4)cc23)cc1Cl
inactive: growth inhibition [1] 46% | inhibition [2] 7% | inhibition [3] 4% | outcome [5] | outcome [6] | outcome [7] | outcome [8]
active: growth inhibition [4] 100%

O=C(NCCCc1ccccc1)c1csc(C2CCCN(C(=O)c3ccc(O)c(-c4ccccc4)c3)C2)n1 (configuration not stated)
inactive: inhibition [2] 5% | inhibition [3] 5% | outcome [5] | outcome [6] | outcome [7] | outcome [8]
active: growth inhibition [1] 97% | growth inhibition [4] 97%

CC1(C)N=C(N)N=C(N)N1OCCc1cccc2ccccc12
active: growth inhibition [1] 97% | inhibition [2] 57% | growth inhibition [4] 95%
inactive: inhibition [3] -2% | outcome [5] | outcome [6] | outcome [7] | outcome [8]

COc1ccc2nccc([C@@H](O)CN3CCC(NCc4nc5c(C#N)cccc5[nH]4)CC3)c2c1
active: growth inhibition [4] 96%
inactive: growth inhibition [1] 9% | inhibition [2] -3% | inhibition [3] -5% | outcome [5] | outcome [6] | outcome [7] | outcome [8]

COc1ccc2nccc(N3CCC(SCCNS(=O)(=O)c4ccc5c(c4)NC(=O)CS5)C3)c2n1 (configuration not stated)
active: growth inhibition [4] 99%
inactive: growth inhibition [1] 17% | inhibition [2] 20% | inhibition [3] -5% | outcome [5] | outcome [6] | outcome [7] | outcome [8]

CCN(CCN(C)C)Cc1ccc(-c2ccc(NS(=O)(=O)c3cccc4cccnc34)cc2)cc1
active: growth inhibition [1] 57% | growth inhibition [4] 91%
inactive: inhibition [2] 16% | inhibition [3] 1% | outcome [5] | outcome [6] | outcome [7] | outcome [8]

O=S(=O)(NCCN1CCCC1)c1ccc(-c2ccc(CNCc3ccc(F)cc3)cc2)s1
inactive: growth inhibition [1] 44% | inhibition [2] 42% | inhibition [3] 6% | outcome [5] | outcome [6] | outcome [7] | outcome [8]
active: growth inhibition [4] 101%

Cc1cc(O)c(C(C)C)cc1C1(c2cc(C(C)C)c(O)cc2C)OC(=O)c2ccccc21
inactive: growth inhibition [1] 18% | inhibition [2] 8% | inhibition [3] -3% | outcome [5] | outcome [6] | outcome [7] | outcome [8]
active: growth inhibition [4] 95%

CCCCCCSc1nnc(COc2cccc3ccccc23)n1-c1ccc(OC)cc1
inactive: inhibition [2] 19% | inhibition [3] 3% | outcome [5] | outcome [6] | outcome [7] | outcome [8]
active: growth inhibition [1] 100% | growth inhibition [4] 99%

NC1=NC(c2ccccc2)N(c2ccccc2)C(N)=N1 (configuration not stated)
active: growth inhibition [1] 85% | growth inhibition [4] 96%
inactive: inhibition [2] 0% | inhibition [3] 2% | outcome [5] | outcome [6] | outcome [7] | outcome [8]

CC(C)CCNC(=O)C1Cc2c([nH]c3cc(Br)ccc23)C2(CCN(Cc3ccccc3)CC2)N1 (configuration not stated)
active: growth inhibition [4] 96%
inactive: growth inhibition [1] 45% | inhibition [2] 10% | inhibition [3] -5% | outcome [5] | outcome [6] | outcome [7] | outcome [8]

CCCCc1cc(NCc2ccncc2)nc(Nc2ccc(C)cc2)n1
active: growth inhibition [1] 59% | growth inhibition [4] 101%
inactive: inhibition [2] 7% | inhibition [3] -4% | outcome [5] | outcome [6] | outcome [7] | outcome [8]

CCNc1cc(C)nc(Nc2ccc(NC(=O)c3ccccc3Cl)cc2)n1
active: growth inhibition [1] 52% | growth inhibition [4] 100%
inactive: inhibition [2] 48% | inhibition [3] -2% | outcome [5] | outcome [6] | outcome [7] | outcome [8]

CN(C)CCCOc1ccc(CN2CC[C@H](NC(=O)c3ccc(Cl)c(Cl)c3)C2)c2ccccc12
inactive: inhibition [3] 0% | outcome [5] | outcome [6] | outcome [7] | outcome [8]
active: growth inhibition [1] 97% | inhibition [2] 81% | growth inhibition [4] 101%

CN(C)C1CCN(CC#Cc2cc3ncnc(Nc4ccc(OCc5cccc(F)c5)c(Cl)c4)c3s2)CC1
inactive: growth inhibition [1] 5% | inhibition [2] 34% | inhibition [3] -5% | outcome [5] | outcome [6] | outcome [7] | outcome [8]
active: growth inhibition [4] 85%

N#Cc1ccc2c(c1)CCN(CCC1CCC(NC(=O)c3cc4ccccc4[nH]3)CC1)CC2 (configuration not stated)
inactive: growth inhibition [1] 25% | inhibition [2] 17% | inhibition [3] -1% | outcome [5] | outcome [6] | outcome [7] | outcome [8]
active: growth inhibition [4] 89%

c1ccc2c3c(ccc2c1)Sc1c(ccc2ccccc12)N3
active: growth inhibition [4] 92%
inactive: growth inhibition [1] 31% | inhibition [2] -7% | inhibition [3] 0% | outcome [5] | outcome [6] | outcome [7] | outcome [8]

CC1CN=C(c2cccc(NC(=O)Nc3cccc(C4=NCC(C)N4)c3)c2)N1 (configuration not stated)
active: growth inhibition [1] 98% | growth inhibition [4] 94%
inactive: inhibition [2] 7% | inhibition [3] -3% | outcome [5] | outcome [6] | outcome [7] | outcome [8]

C[C@H](Nc1c(Nc2ccc3[nH]ccc3c2)c(=O)c1=O)C1CCCCC1
active: growth inhibition [4] 96%
inactive: growth inhibition [1] 11% | inhibition [2] 7% | inhibition [3] 6% | outcome [5] | outcome [6] | outcome [7] | outcome [8]

COc1cc(NCCCNCc2cn(S(=O)(=O)c3ccccc3)c3ccccc23)nc2ccccc12
active: growth inhibition [1] 77% | growth inhibition [4] 101%
inactive: inhibition [2] 36% | inhibition [3] 4% | outcome [5] | outcome [6] | outcome [7] | outcome [8]

Cn1cc(C(=O)Nc2cccc(-c3cccc(-c4nc5ccc(F)cc5[nH]4)c3)c2)n(C)c1=O
active: growth inhibition [1] 50% | growth inhibition [4] 98%
inactive: inhibition [2] 15% | inhibition [3] -1% | outcome [5] | outcome [6] | outcome [7] | outcome [8]

COCCNCc1ncsc1-c1ccc2c(Nc3cc(O)ccc3C)ccnc2c1
inactive: growth inhibition [1] 40% | inhibition [2] 9% | inhibition [3] 6% | outcome [5] | outcome [6] | outcome [7] | outcome [8]
active: growth inhibition [4] 101%

O=C(/C=C/c1ccc(Cl)c(Cl)c1)NCCCCCCN1CCN(C(=O)Nc2ccc(F)c(Cl)c2)CC1
inactive: growth inhibition [1] 2% | inhibition [2] 40% | inhibition [3] -7% | outcome [5] | outcome [6] | outcome [7] | outcome [8]
active: growth inhibition [4] 86%

Cc1cc(Nc2cccc(C(F)(F)F)c2)nc2ccc(NC(=O)c3ccc(=O)[nH]c3)cc12
inactive: inhibition [2] 21% | inhibition [3] 0% | outcome [5] | outcome [6] | outcome [7] | outcome [8]
active: growth inhibition [1] 60% | growth inhibition [4] 101%

C=C(C)CSc1nc2c(c(=O)n1CCc1ccccc1)C1(CCCC1)Cc1ccccc1-2
active: growth inhibition [1] 80% | growth inhibition [4] 101%
inactive: inhibition [2] 14% | inhibition [3] -5% | outcome [5] | outcome [6] | outcome [7] | outcome [8]

CC(C)NCc1cccc(-c2ccc(NC(=O)c3ccc(F)cc3)cc2)c1
inactive: growth inhibition [1] 3% | inhibition [2] 7% | inhibition [3] -1% | outcome [5] | outcome [6] | outcome [7] | outcome [8]
active: growth inhibition [4] 92%

COc1ccc2nccc(NN=Cc3ccc([N+](=O)[O-])cc3)c2c1
inactive: inhibition [2] 9% | inhibition [3] -2% | outcome [5] | outcome [6] | outcome [7] | outcome [8]
active: growth inhibition [1] 68% | growth inhibition [4] 100%

CC(C)[C@H](NC(=O)NC1CCC(CCN2[C@@H]3CC[C@H]2CC(OC(=O)C(CO)c2ccccc2)C3)CC1)C(O)(c1ccccc1)c1ccccc1 (some centres not stated)
active: growth inhibition [4] 90%
inactive: growth inhibition [1] 4% | inhibition [2] 17% | inhibition [3] 1% | outcome [5] | outcome [6] | outcome [7] | outcome [8]

CC(C)C(NC(=O)c1c(F)cccc1F)C(=O)Nc1ccc(Cc2nc3ccccc3s2)cc1 (configuration not stated)
active: growth inhibition [1] 55% | growth inhibition [4] 86%
inactive: inhibition [2] 0% | inhibition [3] 6% | outcome [5] | outcome [6] | outcome [7] | outcome [8]

O=C(Nc1ccc(Oc2ccccc2)cc1)N1CCC(CCN2CCC(c3c[nH]c4ccccc34)CC2)CC1
inactive: growth inhibition [1] 36% | inhibition [2] 42% | inhibition [3] 7% | outcome [5] | outcome [6] | outcome [7] | outcome [8]
active: growth inhibition [4] 100%

O=S(=O)(NC1CCN(c2ccnc3cc(Cl)ccc23)C1)c1cccc(F)c1 (configuration not stated)
active: growth inhibition [1] 88% | growth inhibition [4] 98%
inactive: inhibition [2] 19% | inhibition [3] 5% | outcome [5] | outcome [6] | outcome [7] | outcome [8]

CCN(CC)CCCC(C)N=C(Nc1ccc(C#N)cc1O)Nc1ccccc1Br (configuration not stated)
active: growth inhibition [4] 89%
inactive: growth inhibition [1] -2% | inhibition [2] 4% | inhibition [3] 2% | outcome [5] | outcome [6] | outcome [7] | outcome [8]

O=C(/C=C/c1ccc(Cl)cc1)NCCCCCN1CCC(C(=O)Nc2ccc(Cl)c(Cl)c2)CC1
inactive: growth inhibition [1] -4% | inhibition [2] 47% | inhibition [3] -3% | outcome [5] | outcome [6] | outcome [7] | outcome [8]
active: growth inhibition [4] 100%

Cc1[nH]nc2ccc(-c3ccc4nccc(N5CCC(N)CC5)c4c3)cc12
active: growth inhibition [1] 100% | inhibition [2] 67% | growth inhibition [4] 101%
inactive: inhibition [3] -3% | outcome [5] | outcome [6] | outcome [7] | outcome [8]

CCCCCOc1ccc(NC2=CC(=O)C(=O)c3ccccc32)cc1
active: growth inhibition [1] 96% | growth inhibition [4] 99%
inactive: inhibition [2] 10% | inhibition [3] -4% | outcome [5] | outcome [6] | outcome [7] | outcome [8]

COc1ccc(N2CCN(CCc3ccc(NC(=O)c4ccc([N+](=O)[O-])cc4)cc3)CC2)c(OC)c1
active: growth inhibition [4] 83%
inactive: growth inhibition [1] 0% | inhibition [2] 45% | inhibition [3] 1% | outcome [5] | outcome [6] | outcome [7] | outcome [8]

O=C(NCCCN1CCN(c2cccc(Cl)c2)CC1)c1ccc(-c2nc3cc(Cl)c(Cl)cc3[nH]2)c(F)c1
active: growth inhibition [1] 72% | growth inhibition [4] 101%
inactive: inhibition [2] 3% | inhibition [3] 2% | outcome [5] | outcome [6] | outcome [7] | outcome [8]

CC1(C)N=C(N)N=C(N)N1OCCSc1ccc(Cl)c(Cl)c1
inactive: inhibition [3] -1% | outcome [5] | outcome [6] | outcome [7] | outcome [8]
active: growth inhibition [1] 95% | inhibition [2] 65% | growth inhibition [4] 96%

Cc1[nH]c2ccccc2c(=O)c1Br
active: growth inhibition [1] 84% | growth inhibition [4] 94%
inactive: inhibition [2] 2% | inhibition [3] 3% | outcome [5] | outcome [6] | outcome [7] | outcome [8]
